The supplement of paper PMC6089552
In all, about 3,200 compounds went through this assay and about 300 (9.4%) showed activity. What follows is part of a selection rich in actives, with near analogues and random picks from the rest. Unmarked numbers belong to inactive results.

Test system: A673/TR/shEF
Assay: cell viability (LOESS-normalised, relative to median of negative controls) (log2 ratio); higher = more viable cells (less compound effect), active = hit call of the paper (over 3 MAD below the median)
Conditions: treatment time: 72 h
How it was run: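 For three days, A673/TR/shEF Ewing sarcoma cells in 384-well plates (1,500 per well) were treated with library compounds at two or more concentrations or with DMSO controls, after doxycycline had been added or withheld 24 h beforehand to induce EWS-FLI1 shRNA knockdown. Viability was read by CellTiter-Glo luminescence on an Envision reader. The data were LOESS-corrected per plate, divided by the median of negative controls and log2-transformed.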

[1] = 0.25 µM, library screen: screen2, EWS-FLI1 expression: high (no doxycycline)
[2] = 0.25 µM, library screen: screen2, EWS-FLI1 expression: low (doxycycline-induced shRNA knockdown)
[3] = 2.5 µM, library screen: screen2, EWS-FLI1 expression: high (no doxycycline)
[4] = 2.5 µM, library screen: screen2, EWS-FLI1 expression: low (doxycycline-induced shRNA knockdown)
[5] = 0.25 µM, library screen: screen1, EWS-FLI1 expression: high (no doxycycline)
[6] = 0.25 µM, library screen: screen1, EWS-FLI1 expression: low (doxycycline-induced shRNA knockdown)
[7] = 2.5 µM, library screen: screen1, EWS-FLI1 expression: high (no doxycycline)
[8] = 2.5 µM, library screen: screen1, EWS-FLI1 expression: low (doxycycline-induced shRNA knockdown)
[9] = 0.103 µM, library screen: screen3, EWS-FLI1 expression: high (no doxycycline)
[10] = 0.103 µM, library screen: screen3, EWS-FLI1 expression: low (doxycycline-induced shRNA knockdown)
[11] = 0.308 µM, library screen: screen3, EWS-FLI1 expression: high (no doxycycline)
[12] = 0.308 µM, library screen: screen3, EWS-FLI1 expression: low (doxycycline-induced shRNA knockdown)
[13] = 0.926 µM, library screen: screen3, EWS-FLI1 expression: high (no doxycycline)
[14] = 0.926 µM, library screen: screen3, EWS-FLI1 expression: low (doxycycline-induced shRNA knockdown)
[15] = 2.8 µM, library screen: screen3, EWS-FLI1 expression: high (no doxycycline)
[16] = 2.8 µM, library screen: screen3, EWS-FLI1 expression: low (doxycycline-induced shRNA knockdown)
[17] = 8.3 µM, library screen: screen3, EWS-FLI1 expression: high (no doxycycline)
[18] = 8.3 µM, library screen: screen3, EWS-FLI1 expression: low (doxycycline-induced shRNA knockdown)
[19] = 25 µM, library screen: screen3, EWS-FLI1 expression: high (no doxycycline)
[20] = 25 µM, library screen: screen3, EWS-FLI1 expression: low (doxycycline-induced shRNA knockdown)

## CCCN(CCC)[C@@H]1CCc2c(F)ccc(O)c2C1
[1]
  cell viability (log2): 0.13
[2]
  cell viability (log2): 0.0763
[3]
  cell viability (log2): 0.181
[4]
  cell viability (log2): 0.101

## O=C1NCN(c2ccccc2)C12CCN(CC1COc3ccccc3O1)CC2 (stereo not drawn)
[1]
  cell viability (log2): 0.177
[2]
  cell viability (log2): 0.0806
[3]
  cell viability (log2): 0.104
[4]
  cell viability (log2): 0.0692

## C/C=C(\C)C(=O)O[C@H]1C[C@@H](OC(C)=O)[C@@]2(C(=O)OC)CO[C@H]3[C@@H](O)[C@@](C)([C@]45O[C@@]4(C)[C@H]4C[C@@H]5O[C@@H]5OC=C[C@@]54O)[C@H]4[C@]1(CO[C@]4(O)C(=O)OC)[C@@H]32
[5]
  cell viability (log2): 0.103
[6]
  cell viability (log2): 0.0233
[7]
  cell viability (log2): 0.139
[8]
  cell viability (log2): -0.02

## Cc1cccc(C)c1NC(=O)CN1CCCC1=O
[9]
  cell viability (log2): 0.119
[10]
  cell viability (log2): -0.000586
[11]
  cell viability (log2): 0.107
[12]
  cell viability (log2): 0.118
[13]
  cell viability (log2): 0.135
[14]
  cell viability (log2): 0.0891
[15]
  cell viability (log2): 0.156
[16]
  cell viability (log2): 0.0751
[17]
  cell viability (log2): 0.15
[18]
  cell viability (log2): 0.0489
[19]
  cell viability (log2): 0.154
[20]
  cell viability (log2): 0.0876

## O=c1ccc2cc(O[C@@H]3OC(CO)[C@@H](O)C(O)C3O)c(O)cc2o1 (stereo partly drawn)
[5]
  cell viability (log2): 0.0986
[6]
  cell viability (log2): -0.0879
[7]
  cell viability (log2): 0.201
[8]
  cell viability (log2): 0.107

## CC(C)N(C(=O)SCC(Cl)=C(Cl)Cl)C(C)C
[5]
  cell viability (log2): 0.0806
[6]
  cell viability (log2): 0.0889
[7]
  cell viability (log2): -0.00898
[8]
  cell viability (log2): 0.0996

## CC1=C2C[C@H]3[C@@H](CC=C4C[C@@H](O)CC[C@@]43C)[C@@H]2CC[C@]12O[C@@H]1C[C@H](C)CN[C@H]1[C@H]2C
[9]
  cell viability (log2): 0.00521
[10]
  cell viability (log2): 0.0036
[11]
  cell viability (log2): 0.012
[12]
  cell viability (log2): 0.0389
[13]
  cell viability (log2): -0.00313
[14]
  cell viability (log2): 0.0472
[15]
  cell viability (log2): 0.0157
[16]
  cell viability (log2): 0.0183
[17]
  cell viability (log2): -0.0322
[18]
  cell viability (log2): 0.102
[19]
  cell viability (log2): -0.00963
[20]
  cell viability (log2): 0.053

## Cc1cccc(CN2CCN(Cc3ccc(F)cc3)CC2)c1
[5]
  cell viability (log2): 0.0688
[6]
  cell viability (log2): 0.0518
[7]
  cell viability (log2): 0.143
[8]
  cell viability (log2): 0.0989

## C[C@H]1OC[C@@H](C[N+](C)(C)C)O1
[1]
  cell viability (log2): 0.185
[2]
  cell viability (log2): 0.123
[3]
  cell viability (log2): 0.146
[4]
  cell viability (log2): 0.0964

## C[C@H]1O[C@@H](C[N+](C)(C)C)CS1
[1]
  cell viability (log2): 0.209
[2]
  cell viability (log2): 0.0237
[3]
  cell viability (log2): -0.0233
[4]
  cell viability (log2): 0.035

## O=C(OC1CC2CCC(C1)[N+]21CCCC1)C(O)(c1ccccc1)c1ccccc1 (stereo not drawn)
[9]
  cell viability (log2): 0.0271
[10]
  cell viability (log2): 0.0529
[11]
  cell viability (log2): 0.0379
[12]
  cell viability (log2): 0.0384
[13]
  cell viability (log2): -0.0177
[14]
  cell viability (log2): 0.0427
[15]
  cell viability (log2): 0.0921
[16]
  cell viability (log2): 0.0957
[17]
  cell viability (log2): 0.022
[18]
  cell viability (log2): 0.0679
[19]
  cell viability (log2): 0.0665
[20]
  cell viability (log2): 0.0295

## C=C1[C@H]2CCC3[C@@](CC[C@@H]4[C@H](C(=O)O)C[C@@H](O[C@H]5O[C@H](CO)[C@@H](OS(=O)(=O)O)[C@H](OS(=O)(=O)O)[C@H]5OC(=O)CC(C)C)C[C@@]34C)(C2)[C@H]1O (stereo partly drawn)
[5]
  cell viability (log2): 0.138
[6]
  cell viability (log2): 0.098
[7]
  cell viability (log2): 0.0683
[8]
  cell viability (log2): 0.0267

## COc1nc(NC(C)C)nc(NC(C)C)n1
[5]
  cell viability (log2): -0.00161
[6]
  cell viability (log2): 0.0381
[7]
  cell viability (log2): 0.104
[8]
  cell viability (log2): 0.186

## COC(=O)/C=C(\C)OP(=O)(OC)OC
[5]
  cell viability (log2): -0.00893
[6]
  cell viability (log2): -0.0133
[7]
  cell viability (log2): 0.034
[8]
  cell viability (log2): 0.0603

## CCC(C)C(OC(C)=O)C(=O)O[C@H]1[C@H](O)C2[C@@]3(C)C=CC(=O)C(C)(C)C3C[C@@H](OC(=O)C(O)C(C)C)[C@@]2(C)[C@@]23O[C@@H]2C[C@@H](c2ccoc2)[C@]13C (stereo partly drawn)
[5]
  cell viability (log2): 0.0564
[6]
  cell viability (log2): 0.0957
[7]
  cell viability (log2): 0.0934
[8]
  cell viability (log2): 0.141

## CN(C)[C@@H]1C(=O)C(C(N)=O)=C(O)[C@@]2(O)C(=O)C3=C(O)c4c(O)cccc4[C@@](C)(O)[C@H]3[C@H](O)[C@@H]12
[9]
  cell viability (log2): 0.0702
[10]
  cell viability (log2): 0.0143
[5]
  cell viability (log2): 0.0991
[6]
  cell viability (log2): 0.163
[11]
  cell viability (log2): 0.0382
[12]
  cell viability (log2): 0.159
[13]
  cell viability (log2): 0.119
[14]
  cell viability (log2): 0.101
[7]
  cell viability (log2): 0.158
[8]
  cell viability (log2): 0.172
[15]
  cell viability (log2): 0.158
[16]
  cell viability (log2): 0.126
[17]
  cell viability (log2): 0.103
[18]
  cell viability (log2): 0.0656
[19]
  cell viability (log2): 0.0616
[20]
  cell viability (log2): 0.0848

## CN(C)[C@@H]1C(=O)C(C(N)=O)=C(O)[C@@]2(O)C(=O)C3=C(O)c4c(O)cccc4[C@@](C)(O)[C@H]3C[C@@H]12
[5]
  cell viability (log2): -0.127 (active)
[6]
  cell viability (log2): 0.111
[7]
  cell viability (log2): -0.0332
[8]
  cell viability (log2): 0.155

## CN1Cc2c(ccc3c2OCO3)[C@@H]2[C@H]1c1cc3c(cc1C[C@@H]2O)OCO3
[5]
  cell viability (log2): 0.0821
[6]
  cell viability (log2): 0.0876
[7]
  cell viability (log2): -0.0483
[8]
  cell viability (log2): 0.0764

## Ic1ccccc1CN[C@H]1C2CCN(CC2)[C@H]1C(c1ccccc1)c1ccccc1
[1]
  cell viability (log2): 0.128
[2]
  cell viability (log2): 0.206
[3]
  cell viability (log2): 0.245
[4]
  cell viability (log2): 0.191

## CC1(C)C(=O)C=C[C@]2(C)C1=C(O)C(=O)[C@@]1(C)[C@H]2CC[C@]2(C)[C@@H](c3ccoc3)C[C@@H]3O[C@]312
[5]
  cell viability (log2): 0.0131
[6]
  cell viability (log2): 0.0981
[7]
  cell viability (log2): -0.0522
[8]
  cell viability (log2): 0.0901

## CCCC(C)C1(CC)C(=O)NC(=S)NC1=O (stereo not drawn)
[5]
  cell viability (log2): 0.047
[6]
  cell viability (log2): -0.0503
[7]
  cell viability (log2): 0.164
[8]
  cell viability (log2): 0.136

## CNC(=O)Oc1cccc2c1OC(C)(C)O2
[5]
  cell viability (log2): 0.147
[6]
  cell viability (log2): 0.159
[7]
  cell viability (log2): 0.155
[8]
  cell viability (log2): 0.0893

## CCCCCC[C@H]1C(=O)O[C@H](C)[C@H](NC(=O)c2cccc(NC=O)c2O)C(=O)O[C@@H](C)[C@@H]1OC(=O)CC(C)C
[5]
  cell viability (log2): -0.888 (active)
[6]
  cell viability (log2): -0.636 (active)
[7]
  cell viability (log2): -1.71 (active)
[8]
  cell viability (log2): -0.774 (active)
